About 2,000 (36%) of roughly 5,500 compounds were called active. Inconclusive results (about 18%) are left out. Cut-off read from the data, not from the text of the source: active = normalized growth mostly below about 0.91 (no sharp cut-off); inconclusive = no clear call, values can overlap the other calls; inactive = mostly above about 0.92. The list shows a part of the results.
Experiment: chemical genetic growth profiling, strain panel (AID 1159580);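 note: tested at 20 µM; growth read once vehicle control cultures reached saturation at 30 °C; 1 = growth at the plate median or of vehicle wells; lower values mean less growth of the strain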
Conditions: S. cerevisiae deletion strains, growth OD

Measured: normalized growth

Nc1ccc(C(=O)O)c(O)c1 (tested in a mixture with another compound)
inactive: locus YBR021W, strain FUR4, hits give low values 1 | locus YBR229C, strain ROT2, hits give low values 0.988 | locus YCL029C, strain bik1, hits give low values 0.993 | locus YDL035C, strain GPR1, hits give low values 0.989 | locus YDL074C, strain BRE1, hits give low values 1.01 | locus YDL101C, strain DUN1, hits give low values 0.995 | locus YDL134C, strain PPH21, hits give low values 0.994 | locus YDL185W, strain tfp1, hits give low values 0.993 | locus YDL192W, strain arf1, hits give low values 0.988 | locus YDR101C, strain arx1, hits give low values 1.02 | locus YDR162C, strain NBP2, hits give low values 0.995 | locus YDR318W, strain mcm21, hits give low values 0.992 | locus YDR388W, hits give low values 0.981 | locus YDR502C, strain sam2, hits give low values 1.02 | locus YEL061C, strain CIN8, hits give low values 0.994 | locus YER110C, hits give low values 0.976 | locus YER155C, strain BEM2, hits give low values 0.999 | locus YER167W, strain BCK2, hits give low values 0.985 | locus YGL078C, strain dbp3, hits give low values 0.992 | locus YGL086W, strain mad1, hits give low values 1.03 | locus YGL248W, strain PDE1, hits give low values 0.994 | locus YGR135W, strain pre9, hits give low values 0.945 | locus YGR252W, strain gcn5, hits give low values 0.963 | locus YHR030C, strain SLT2, hits give low values 0.993 | locus YHR079C, strain IRE1 (second series), hits give low values 0.98 | locus YHR094C, strain hxt1, hits give low values 0.977 | locus YHR129C, strain ARP1, hits give low values 0.998 | locus YHR200W, strain rpn10, hits give low values 0.988 | locus YIL066C, strain RNR3, hits give low values 0.996 | locus YIL073C, strain SPO22, hits give low values 1.01 | locus YIL125W, strain kgd1, hits give low values 0.988 | locus YIR030C, strain dcg1, hits give low values 0.979 | locus YJL095W, strain BCK1, hits give low values 1.02 | locus YJL134W, strain LCB3, hits give low values 0.994 | locus YJL168C, strain set2, hits give low values 0.976 | locus YJL187C, strain SWE1 (second series), hits give low values 1.01 | locus YJR043C, strain POL32, hits give low values 0.981 | locus YJR075W, strain HOC1, hits give low values 0.988 | locus YKL009W, strain mrt4, hits give low values 1 | locus YKL068W, hits give low values 0.992 | locus YKL085W, strain MDH1 (second series), hits give low values 0.984 | locus YKL085W, strain MDH1, hits give low values 0.984 | locus YKL190W, strain CNB1, hits give low values 0.998 | locus YKR001C, strain vps1, hits give low values 0.998 | locus YLR039C, strain RIC1, hits give low values 1.06 | locus YLR058C, strain SHM2, hits give low values 0.989 | locus YLR102C, strain apc9, hits give low values 0.983 | locus YLR262C, strain YPT6, hits give low values 1.02 | locus YLR268W, strain sec22, hits give low values 0.992 | locus YLR330W, strain CHS5, hits give low values 0.994 | locus YLR342W, strain FKS1 (second series), hits give low values 0.968 | locus YLR371W, strain rom2, hits give low values 0.977 | locus YLR418C, strain cdc73, hits give low values 0.957 | locus YML016C, strain PPZ1, hits give low values 0.99 | locus YML032C, strain rad52, hits give low values 0.994 | locus YML124C, strain tub3, hits give low values 0.989 | locus YMR078C, strain ctf18, hits give low values 0.978 | locus YMR223W, strain ubp8, hits give low values 0.964 | locus YMR307W, strain GAS1, hits give low values 0.909 | locus YNL067W, strain RPL9B, hits give low values 1.02 | locus YNL128W, strain TEP1, hits give low values 0.995 | locus YNL153C, strain GIM3, hits give low values 1.04 | locus YNL233W, strain BNI4, hits give low values 1.01 | locus YNL250W, strain rad50, hits give low values 0.981 | locus YNL271C, strain bni1, hits give low values 0.991 | locus YNL298W, strain CLA4, hits give low values 0.983 | locus YNL307C, strain MCK1, hits give low values 0.981 | locus YNR052C, strain pop2, hits give low values 0.991 | locus YOL006C, strain TOP1, hits give low values 1.08 | locus YOL012C, strain htz1 0.929 | locus YOL147C, strain pex11, hits give low values 0.988 | locus YOR061W, strain CKA2, hits give low values 0.993 | locus YOR069W, strain VPS5, hits give low values 0.988 | locus YOR136W, strain idh2, hits give low values 0.987 | locus YOR144C, strain elg1, hits give low values 0.977 | locus YOR184W, strain ser1, hits give low values 0.971 | locus YOR316C, strain cot1, hits give low values 0.986 | locus YPR119W, strain clb2, hits give low values 0.984 | locus YPR141C, strain kar3, hits give low values 0.984 | locus YPR163C, strain tif3, hits give low values 0.979 | locus YPR167C, strain met16, hits give low values 0.981 | strain wtn01, hits give low values 1.01

Reference: PubChem BioAssay AID1159580 (chemical genetic matrix, 2015)
